# Test results from PubChem BioAssay (Tox21).
# Several values for one entry are separate records, joined by “and”; a condition that tells them apart may be missing. Equal entries are not always repeated. Records with an inconclusive call do not appear. A call without a number means that no potency is given here. The source holds several records for some structures; these can differ, active in one and inactive in another. Activity calls are given as the source filed them. Calls follow the shape of the dose curve; as a rule, active = well fitted cell-killing curve with a large enough effect in the repeat runs; inconclusive = weak or mixed curves, or effect the other way; inactive = no such curve, though single readings can be large or run the other way.
# Test: qHTS assay to identify small molecule agonists of the RXR signaling pathway - cell viability counter screen (AID 1159529); also: nearly all actives have a fitted effect of over 50% in size
# Details: RXR-alpha-bla HEK293T viability, CellTiter-Glo, 16 h; series mostly up to 76.8 µM; activity change, negative = cytotoxicity: at the top concentration
# Description: National Center for Advancing Translational Sciences [NCATS]
# NIH Chemical Genomics Center [NCGC]
# U.S. Environmental Protection Agency [EPA]
# National Institutes of Environmental Health Sciences [NIEHS]
# National Toxicology Program [NTP]
# U.S. Food and Drug Administration [FDA]
# The Retinoid X receptor (RXR), a nuclear hormone receptor expressed in liver, spleen, placenta, epidermis, central nervous system. These receptors are able to form homo and heterodimers with other nuclear receptors and due to this heterodimerizing ability, RXR functions as master regulators producing diverse physiological effects. Three subtypes of RXR exist; alpha, beta and gamma. Retinoid X receptor alpha (RXR-alpha) has potential roles in metabolic signaling pathways, skin alopecia, dermal cysts, cardiac development, insulin sensitization etc. Therefore screening environmental chemicals on RXR-alpha signaling can be used for the studies focused on such therapeutic applications. For quantification of RXR-alpha ligands signaling, GeneBLAzer RXR alpha-UAS-bla HEK 293T (Life Technologies, Carlsbad, CA) cells containing a beta-lactamase reporter-gene under control of Retinoid X receptor-alpha response element were used to screen Tox21 10K library. The cytotoxicity of the Tox21 compound library against the RXR-alpha HEK 293T cell line was tested in parallel by measuring cell viability using CellTiter-Glo assay (Promega Corporation, Madison, WI) in the same wells.
# Tox21 Assay Protocol Summary:
# RXR-alpha HEK 293T cells were dispensed at 2,000 cells/6 uL of assay medium containing 2% charcoal-stripped FBS using a Multidrop Combi (ThermoFisher Scientific, Waltham, MA) dispenser. The assay was performed in black wall/clear-bottom 1536-well plates (Greiner Bio-One North America Inc. Monroe, NC). Tetraoctyl ammonium bromide was used as a positive control in the cytotoxicity screen. After the assay plates were incubated at 37 C and 5% CO2 for 5 hr, 23 nL of compounds dissolved in DMSO, positive control or DMSO only were transferred to the assay plate by a Pintool station (Kalypsys, San Diego, CA). The assay plates were incubated at 37 C and 5% CO2 for 16 hr. One uL of LiveBLAzer B/G FRET substrate (Life Technologies) was added using a Flying Reagent Dispenser (FRD) (Aurora Discovery, San Diego, CA) and the plates were incubated at room temperature for 2 hr. Fluorescence intensity (405 nm excitation, 460/530 nm emission) was measured using an Envision plate reader (PerkinElmer, Shelton, CT). For cytotoxicity, 4 uL/well of CellTiter-Glo reagent was added into the assay plates using an FRD. After 30 min incubation at room temperature, the luminescence intensity was measured using a ViewLux plate reader (PerkinElmer).
# Potency is read from the fitted curve at half-maximal effect.
Compound,Potency,"activity change, negative = cytotoxicity"
CCCCN(CC)c1c([N+](=O)[O-])cc(C(F)(F)F)cc1[N+](=O)[O-],inactive,–
Cc1ccc2c(c1N)C(=O)c1ccccc1C2=O,inactive,–
NC(=S)Nc1ccccc1,25 µM (active) and inactive,–
CC(C)(C)c1ccccc1O,–,-15% (inactive)
N#Cc1cc(Br)c(O)c(Br)c1,11 µM (active) and 13.3 µM (active),–
CCOc1cc(C=O)ccc1O,inactive,–
OCC(O)CO,inactive,–
CCCCC(CC)COC(=O)c1ccc(C(=O)OCC(CC)CCCC)c(C(=O)OCC(CC)CCCC)c1 (stereo not given),inactive,–
CCC(C)c1cc([N+](=O)[O-])cc([N+](=O)[O-])c1O (stereo not given),–,2.21% (inactive)
Cc1cc(C)cc(C)c1,inactive,–
O=C(CCl)c1ccccc1,inactive,–
O=C(O)CC[N+](=O)[O-],–,-4.42% (inactive)
c1cc(OCC2CO2)ccc1Cc1ccc(OCC2CO2)cc1 (stereo not given),inactive,–
O=[N+]([O-])c1cccc2ccccc12,inactive,–
CCN(CC)C(=O)SCc1ccc(Cl)cc1,inactive,–
Nc1c(Cl)cc([N+](=O)[O-])cc1Cl,–,-16.8% (inactive)
c1ccc(N=Nc2ccccc2)cc1,inactive,–
COc1ccc(C=O)cc1,inactive,–
C=CCc1ccc2c(c1)OCO2,inactive,–
CN(C)c1ccc(C(=O)c2ccc(N(C)C)cc2)cc1,inactive,–

Compound,Potency,"activity change, negative = cytotoxicity"
COP(=S)(OC)Oc1ccc([N+](=O)[O-])cc1,inactive,–
CCN(CC)C(=O)/C(Cl)=C(\C)OP(=O)(OC)OC,inactive,–
O=C1C=CC(=O)C=C1,inactive,–
CCOCN(C(=O)CCl)c1c(C)cccc1CC,–,-4.38% (inactive)
Oc1ccc(-c2ccccc2)cc1,inactive,–
CC(C)(c1cc(Cl)c(O)c(Cl)c1)c1cc(Cl)c(O)c(Cl)c1,inactive,–
Brc1ccc(Oc2cc(Br)c(Br)cc2Br)c(Br)c1,17.4 µM (active),–
CCCCNC(=O)n1c(NC(=O)OC)nc2ccccc21,inactive,–
CC(C)NC(C)C,inactive,–
Nn1cnnc1,inactive,–
Cc1ccccc1[N+](=O)[O-],inactive,–
CCN(N=O)C(N)=O,inactive,–
O=C(O)C(F)(F)C(F)(F)C(F)(F)C(F)(F)C(F)(F)C(F)(F)C(F)(F)F,inactive,–
c1ccc(NNc2ccccc2)cc1,–,-5.23% (inactive)
CNC(=O)N(C)c1nnc(C(C)(C)C)s1,inactive,–
Cc1ccc(N)c(N)c1,inactive,–
CN(C)C(=O)Nc1ccc(Cl)cc1,–,-4.09% (inactive)
C=CC(=O)OCCO,inactive,–
CC(C)c1ccc(CO)cc1,inactive,–
COc1ccc(C(CN(C)C)C2(O)CCCCC2)cc1 (stereo not given),inactive,–
